Measurements from the supplement of paper PMC13380429.

Tested on: Vero E6 infected with SARS-CoV-2
Assay: inhibition of SARS-CoV-2 cytopathic effect; higher = more antiviral protection, active = above 15
Conditions: 48 h

Measured: inhibition of SARS-CoV-2 cytopathic effect

CC(=O)N[C@H]1[C@H]([C@H](O)[C@H](O)CO)OC(C(=O)O)=C[C@@H]1NC(=N)N [zanamivir]
inactive: 1 nM 0.39% | 8.33 nM 0.16% | 100 nM -0.26% | 833.33 nM 2.6% | 10000 nM 2.28%

Cc1ncc(C[n+]2csc(CCOP(=O)(O)OP(=O)(O)O)c2C)c(N)n1 [thiamine-pyrophosphate]
inactive: 1 nM 2.5% | 8.33 nM 1.37% | 100 nM -0.57% | 833.33 nM 2.37% | 10000 nM 0.01%

COCCCN1CCC(NC(=O)c2cc(Cl)c(N)c3c2OCC3)CC1 [prucalopride]
inactive: 1 nM 0.43% | 8.33 nM 1.93% | 100 nM -0.24% | 833.33 nM 3.32% | 10000 nM 1.47%

O=C1CCCN1CC#CCN1CCCC1 [oxotremorine-sesquifumarate]
inactive: 1 nM 0.81% | 8.33 nM 2.23% | 100 nM 4.01% | 833.33 nM 3.15% | 10000 nM 0.96%

CC(C)(C)NC(=O)[C@@H]1C[C@@H]2CCCC[C@@H]2CN1C[C@@H](O)[C@H](Cc1ccccc1)NC(=O)[C@H](CC(N)=O)NC(=O)c1ccc2ccccc2n1 [saquinavir]
inactive: 1 nM -9.33% | 8.33 nM -7.46% | 100 nM -1.46% | 833.33 nM -6.25% | 10000 nM -22%

CC(C)OC(=O)[C@H](C)N[P@@](=O)(OC[C@H]1O[C@@H](n2ccc(=O)[nH]c2=O)[C@](C)(F)[C@@H]1O)Oc1ccccc1
inactive: 1 nM 2.14% | 8.33 nM -0.76% | 100 nM -2.61% | 833.33 nM -0.19% | 10000 nM 0.32%
